Experimental data from PubChem BioAssay AID1159580 (chemical genetic matrix, 2015).
Screen size: about 5,500 compounds; about 2,000 (36%) were called active. Not shown: some 18% with an inconclusive outcome. No stated cut-off is given here; in the data, active means normalized growth mostly below about 0.91 (no sharp cut-off); inconclusive means no clear call, values can overlap the other calls; inactive means mostly above about 0.92. This is one part of the list.

Assay: chemical genetic growth profiling, strain panel (AID 1159580);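 further: tested at 20 µM; growth read once vehicle control cultures reached saturation at 30 °C; 1 = growth at the plate median or of vehicle wells; lower values mean less growth of the strain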
Conditions: growth OD
[1] = S. cerevisiae deletion strains, locus YGR229C, strain SMI1, active compounds read low
[2] = S. cerevisiae deletion strains, locus YMR307W, strain GAS1, active compounds read low

Measured: normalized growth

COc1cc2c(c(OC)c1OC)-c1ccc(OC)c(=O)cc1C(NC(C)=O)CC2 (stereo unspecified)
inactive: S. cerevisiae deletion strains, locus YAL040C, strain CLN3, active compounds read low 0.95 | S. cerevisiae deletion strains, locus YDR150W, strain NUM1, active compounds read low 1.03 | S. cerevisiae deletion strains, locus YDR363W, strain ESC2, active compounds read low 1 | S. cerevisiae deletion strains, locus YER002W, strain NOP16, active compounds read low 1.01 | [1] 1 | [2] 0.984 | S. cerevisiae deletion strains, locus YNL153C, strain GIM3, active compounds read low 1.06 | S. cerevisiae deletion strains, locus YNL175C, strain NOP13, active compounds read low 1.01 | S. cerevisiae deletion strains, locus YNL197C, strain WHI3, active compounds read low 1.01 | S. cerevisiae deletion strains, locus YNL224C, strain SQS1, active compounds read low 1 | S. cerevisiae deletion strains, locus YOR083W, strain WHI5 (second series), active compounds read low 1.02

COc1cc2c(c(OC)c1OC)-c1ccc(O)c(=O)cc1[C@@H](NC(C)=O)CC2
inactive: S. cerevisiae deletion strains, locus YBR021W, strain FUR4, active compounds read low 0.865 | S. cerevisiae deletion strains, locus YBR229C, strain ROT2, active compounds read low 0.962 | S. cerevisiae deletion strains, locus YCL029C, strain bik1, active compounds read low 0.982 | S. cerevisiae deletion strains, locus YDL192W, strain arf1, active compounds read low 0.978 | S. cerevisiae deletion strains, locus YDR318W, strain mcm21, active compounds read low 0.94 | S. cerevisiae deletion strains, locus YDR388W, active compounds read low 1 | S. cerevisiae deletion strains, locus YDR502C, strain sam2, active compounds read low 0.93 | S. cerevisiae deletion strains, locus YER110C, active compounds read low 1.03 | S. cerevisiae deletion strains, locus YER155C, strain BEM2, active compounds read low 0.98 | S. cerevisiae deletion strains, locus YGL078C, strain dbp3, active compounds read low 0.957 | S. cerevisiae deletion strains, locus YGR135W, strain pre9, active compounds read low 0.945 | S. cerevisiae deletion strains, locus YGR252W, strain gcn5, active compounds read low 0.879 | S. cerevisiae deletion strains, locus YHR094C, strain hxt1, active compounds read low 0.988 | S. cerevisiae deletion strains, locus YHR200W, strain rpn10, active compounds read low 0.977 | S. cerevisiae deletion strains, locus YIR030C, strain dcg1, active compounds read low 0.988 | S. cerevisiae deletion strains, locus YJL168C, strain set2, active compounds read low 1 | S. cerevisiae deletion strains, locus YKL009W, strain mrt4, active compounds read low 0.984 | S. cerevisiae deletion strains, locus YKL068W, active compounds read low 0.968 | S. cerevisiae deletion strains, locus YLR102C, strain apc9, active compounds read low 1.02 | S. cerevisiae deletion strains, locus YLR262C, strain YPT6, active compounds read low 0.72 | S. cerevisiae deletion strains, locus YLR342W, strain FKS1 (second series), active compounds read low 0.801 | S. cerevisiae deletion strains, locus YLR371W, strain rom2, active compounds read low 0.933 | S. cerevisiae deletion strains, locus YLR418C, strain cdc73, active compounds read low 0.841 | S. cerevisiae deletion strains, locus YML032C, strain rad52, active compounds read low 1 | S. cerevisiae deletion strains, locus YML124C, strain tub3, active compounds read low 1 | S. cerevisiae deletion strains, locus YMR078C, strain ctf18, active compounds read low 1.01 | S. cerevisiae deletion strains, locus YMR223W, strain ubp8, active compounds read low 0.938 | S. cerevisiae deletion strains, locus YNL250W, strain rad50, active compounds read low 0.968 | S. cerevisiae deletion strains, locus YNL307C, strain MCK1, active compounds read low 1.01 | S. cerevisiae deletion strains, locus YNR052C, strain pop2, active compounds read low 0.961 | S. cerevisiae deletion strains, locus YOL012C, strain htz1 0.984 | S. cerevisiae deletion strains, locus YOL147C, strain pex11, active compounds read low 1.01 | S. cerevisiae deletion strains, locus YOR136W, strain idh2, active compounds read low 0.988 | S. cerevisiae deletion strains, locus YOR144C, strain elg1, active compounds read low 0.97 | S. cerevisiae deletion strains, locus YOR184W, strain ser1, active compounds read low 1 | S. cerevisiae deletion strains, locus YOR316C, strain cot1, active compounds read low 1.02 | S. cerevisiae deletion strains, locus YPR119W, strain clb2, active compounds read low 1.03 | S. cerevisiae deletion strains, locus YPR141C, strain kar3, active compounds read low 0.997 | S. cerevisiae deletion strains, locus YPR163C, strain tif3, active compounds read low 1.01 | S. cerevisiae deletion strains, locus YPR167C, strain met16, active compounds read low 0.929
active: S. cerevisiae deletion strains, locus YDL035C, strain GPR1, active compounds read low 0.543 | S. cerevisiae deletion strains, locus YDL074C, strain BRE1, active compounds read low 0.515 | S. cerevisiae deletion strains, locus YDL101C, strain DUN1, active compounds read low 0.715 | S. cerevisiae deletion strains, locus YDL134C, strain PPH21, active compounds read low 0.87 | S. cerevisiae deletion strains, locus YDL185W, strain tfp1, active compounds read low 0.323 | S. cerevisiae deletion strains, locus YDR101C, strain arx1, active compounds read low 0.904 | S. cerevisiae deletion strains, locus YDR162C, strain NBP2, active compounds read low 0.382 | S. cerevisiae deletion strains, locus YEL061C, strain CIN8, active compounds read low 0.819 | S. cerevisiae deletion strains, locus YER167W, strain BCK2, active compounds read low 0.798 | S. cerevisiae deletion strains, locus YGL086W, strain mad1, active compounds read low 0.882 | S. cerevisiae deletion strains, locus YGL248W, strain PDE1, active compounds read low 0.744 | S. cerevisiae deletion strains, locus YGR078C, strain PAC10, active compounds read low 0.729 | [1] 0.247 | S. cerevisiae deletion strains, locus YHR030C, strain SLT2, active compounds read low 0.879 | S. cerevisiae deletion strains, locus YHR079C, strain IRE1 (second series), active compounds read low 0.851 | S. cerevisiae deletion strains, locus YHR129C, strain ARP1, active compounds read low 0.764 | S. cerevisiae deletion strains, locus YIL066C, strain RNR3, active compounds read low 0.543 | S. cerevisiae deletion strains, locus YIL073C, strain SPO22, active compounds read low 0.355 | S. cerevisiae deletion strains, locus YIL125W, strain kgd1, active compounds read low 0.881 | S. cerevisiae deletion strains, locus YJL095W, strain BCK1, active compounds read low 0.722 | S. cerevisiae deletion strains, locus YJL134W, strain LCB3, active compounds read low 0.913 | S. cerevisiae deletion strains, locus YJL187C, strain SWE1 (second series), active compounds read low 0.59 | S. cerevisiae deletion strains, locus YJR043C, strain POL32, active compounds read low 0.55 | S. cerevisiae deletion strains, locus YKL085W, strain MDH1 (second series), active compounds read low 0.91 | S. cerevisiae deletion strains, locus YKL085W, strain MDH1, active compounds read low 0.91 | S. cerevisiae deletion strains, locus YKL190W, strain CNB1, active compounds read low 0.593 | S. cerevisiae deletion strains, locus YKR001C, strain vps1, active compounds read low 0.889 | S. cerevisiae deletion strains, locus YLR039C, strain RIC1, active compounds read low 0.454 | S. cerevisiae deletion strains, locus YLR058C, strain SHM2, active compounds read low 0.691 | S. cerevisiae deletion strains, locus YLR268W, strain sec22, active compounds read low 0.852 | S. cerevisiae deletion strains, locus YLR330W, strain CHS5, active compounds read low 0.886 | S. cerevisiae deletion strains, locus YML016C, strain PPZ1, active compounds read low 0.829 | [2] 0.577 | S. cerevisiae deletion strains, locus YNL067W, strain RPL9B, active compounds read low 0.732 | S. cerevisiae deletion strains, locus YNL233W, strain BNI4, active compounds read low 0.81 | S. cerevisiae deletion strains, locus YNL271C, strain bni1, active compounds read low 0.843 | S. cerevisiae deletion strains, locus YNL298W, strain CLA4, active compounds read low 0.891 | S. cerevisiae deletion strains, locus YNL322C, strain KRE1, active compounds read low 0.639 | S. cerevisiae deletion strains, locus YOL006C, strain TOP1, active compounds read low 0.198 | S. cerevisiae deletion strains, locus YOR061W, strain CKA2, active compounds read low 0.753 | S. cerevisiae deletion strains, locus YOR069W, strain VPS5, active compounds read low 0.896 | S. cerevisiae deletion strains, locus YPL055C, strain LGE1, active compounds read low 0.436 | S. cerevisiae deletion strains, locus YPL241C, strain CIN2, active compounds read low 0.9 | S. cerevisiae deletion strains, strain wtn01, active compounds read low 0.881 | S. cerevisiae strains, strain wild type, active compounds read low 0.285
